Assay [1] is described as follows: NCI Yeast Anticancer Drug Screen. Data for the rad50 strain (AID 155).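 Further: 0% = growth of vehicle-only cultures of the same strain.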 The note with it: S. cerevisiae rad50 strain growth inhibition, active compounds read high; at 50.0 µM unless noted. The essentials: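 Inhibition values express reduced yeast growth in compound-treated cultures relative to vehicle-treated controls.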
Assay [2] can be described thus: NCI Yeast Anticancer Drug Screen. Data for the mec2-1 strain (AID 157). The conditions noted are these: S. cerevisiae mec2-1 strain, active compounds read high; at 50.0 µM unless noted. Put shortly: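 Strain: mec2-1 (DNA repair/cell cycle alteration). Compound exposure, then growth measured; inhibition expressed relative to vehicle.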
Assay [3] can be described thus: NCI Yeast Anticancer Drug Screen. Data for the sgs1 mgt1 strain (AID 161).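 Further: 0% = growth of cultures given vehicle only.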 The note with it: S. cerevisiae sgs1 mgt1 strain, active compounds read high; at 50.0 µM unless noted. Put shortly:
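Mutant yeast exposed to compound; growth scored against vehicle-only wells.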

The nature of assay [4]: NCI Yeast Anticancer Drug Screen. Data for the cln2 rad14 strain (AID 165).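 Further: 0% = growth equal to vehicle treated cultures.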 The note with it: S. cerevisiae cln2 rad14 strain, active compounds read high; at 50.0 µM unless noted. Put shortly: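 Compounds are applied to the cln2 rad14 yeast strain, and growth is then compared with that of vehicle-treated cultures to give inhibition.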
Assay [5] is described as follows: NCI Yeast Anticancer Drug Screen. Data for the bub3 strain (AID 167). The conditions noted are these: S. cerevisiae bub3 mutant strain, active compounds read high; at 50.0 µM unless noted. Put shortly: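 Steps: expose the mutant yeast strain to compound; grow alongside vehicle-treated cultures; measure growth; express inhibition against the vehicle cultures.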
Assay [6] is described as follows: NCI Yeast Anticancer Drug Screen. Data for the mlh1 rad18 strain (AID 175). The note with it: S. cerevisiae mlh1 rad18 strain growth inhibition, active compounds read high; at 50.0 µM unless noted. Put shortly:
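Read-out is yeast growth inhibition, calculated against vehicle-only controls. The compound was applied to a strain engineered with DNA damage repair alterations.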

The results in this text go back to PubChem BioAssay (NCI).

Structures are written as SMILES. This is part of a sample that, as a whole, favours compounds with a hit. Of some 79,000 tested, about 15% had one in any assay. Unmarked numbers belong to inactive results. Activity calls are given as the source filed them. No stated cut-off is given here; in the data, active means growth inhibition above about 70%; inactive means the rest.

`COc1ccc(OC(C)C(=O)O)c2c(=O)ccccc12` (stereo not given): the growth inhibition in assay [1] is 13.9%; in assay [2], 10.7%; in assay [3], -5.2%; in assay [4], 25.2%; in assay [5], 5.7%; in assay [6], 22.1%.
`O=C1CN(Cc2cccc(Cl)c2)CC(=O)N2Cc3ccccc3CN12`: the growth inhibition in assay [1] is 34.4%; in assay [2], -1%; in assay [3], 14.2%; in assay [4] it was -10.8%; in assay [5], 8.9%; in assay [6], -11.5%.
With `O=S(=O)(Nc1nccs1)c1ccc(NCc2c3ccccc3nc3cc(Cl)ccc23)cc1`, the growth inhibition in assay [1] is 13.3%; in assay [2], 3.15%; in assay [3], 9.75%; in assay [4], -6.65%; in assay [5], -0.2%; in assay [6] it was 25.8%.
Turning to `O=C1NCCCc2nonc21`, the growth inhibition in assay [1] was 18.9%; in assay [2] it was 16.4%; in assay [3], 7.9%; in assay [4] it was 4%; in assay [5], 4%; in assay [6], 5.2%.
For `CCCCCCCCCOc1ccc(C=Nc2ccc(C)cc2)cc1`, the growth inhibition in assay [1] was -4.3%; in assay [2], 7.8%; in assay [3], -2.55%; in assay [4] it was -18.9%; in assay [5], -10.9%; in assay [6], -4.65%.
In the case of `COc1ccc(C2OC3=C(Nc4ccccc4N3)C2=O)cc1` (stereo not given), the growth inhibition in assay [1] was 19.5%; in assay [2], 5.8%; in assay [3], 27.4%; in assay [4] it was 14.1%; in assay [5] it was -14.3%; in assay [6], 46.2%.
In the case of `CCOC(=O)C(=CNc1ccc(OC)cc1[N+](=O)[O-])C(=O)OCC`, the growth inhibition was 11.7% in assay [1]; 7.85% in assay [2]; 11.6% in assay [3]; 0.3% in assay [4]; 11.3% in assay [5]; 15.1% in assay [6].
On to `CC(=NCCCCN=C(C)c1cc(O)cc(Br)c1O)c1cc(O)cc(Br)c1O.[Co]`, for which the growth inhibition in assay [1] is 17.9%; in assay [2], 17.9%; in assay [3] it was 12.3%; in assay [4] it was 6.45%; in assay [5], 2.1%; in assay [6] it was 24.4%.
On to `CSC(=S)OC(C)CC(C)C` (stereo not given), for which the growth inhibition is 37.6% in assay [1]; -3.95% in assay [2]; 30.7% in assay [3]; -12.1% in assay [4]; 6.95% in assay [5]; 25.5% in assay [6].
`CC(C)C(C(N)=O)(C(=O)O)C(C)C`: the growth inhibition in assay [1] was -4.25%; in assay [2], 4.05%; in assay [3], 4.6%; in assay [4], 5.2%; in assay [5], -5.5%; in assay [6], 6.85%.
Turning to `CC(=O)CSc1c(-c2ccccc2)c(=O)n(-c2ccccc2)c(=S)n1-c1ccccc1`, the growth inhibition in assay [1] is -3.8%; in assay [2], -10.1%; in assay [3], -13.2%; in assay [4] it was -2.3%; in assay [5] it was -8.5%; in assay [6], 3.85%.
As for `CC(=O)CC(=O)Nc1nc2ccccc2s1`, the growth inhibition in assay [1] was -4.45%; in assay [2] it was 2.65%; in assay [3], 9.05%; in assay [4], -13.2%; in assay [5] it was -7.5%; in assay [6], 15.2%.
Consider `COC(=O)/C=C(\C(=O)OC)N1CCCCC1`, for which the growth inhibition is 1.55% in assay [1]; -3.8% in assay [2]; -6.55% in assay [3]; -29.9% in assay [4]; 2.3% in assay [5]; -23.1% in assay [6].
With `CN(C)c1ccc(/C=C(\C#N)c2ccc(F)cc2)cc1`, the growth inhibition was -2.65% in assay [1]; -1.8% in assay [2]; 3.05% in assay [3]; -26.6% in assay [4]; -6.75% in assay [5]; -17.8% in assay [6].
`CCOC(=O)CC(=O)CC(=O)OCC`: the growth inhibition in assay [1] was 36%; in assay [2], 2.6%; in assay [3], -6.95%; in assay [4], 6.1%; in assay [5] it was 23%; in assay [6], 7%.
Consider `COC(=O)C1(C)C=C(Nc2ccccc2)C(=O)N1c1ccccc1` (stereo not given), for which the growth inhibition in assay [1] is -3.45%; in assay [2], -19.8%; in assay [3] it was 6.2%; in assay [4], 21.8%; in assay [5], 23.4%; in assay [6], 2.25%.
On to `C/C(N)=N\O`, for which the growth inhibition in assay [1] is 20.1%; in assay [2] it was 4.1%; in assay [3] it was 2.45%; in assay [4], 9.85%; in assay [5] it was 0.1%; in assay [6] it was 1.65%.
For `CC1(C)CC(=O)C(/C=N/C(=S)Nc2ccc(S(N)(=O)=O)cc2)=C(O)C1`, the growth inhibition was -41.5% in assay [1]; -68.5% in assay [2]; -23.8% in assay [3]; -8.55% in assay [4]; -16.6% in assay [5]; -30.4% in assay [6].
In the case of `COc1ccc(CCNCC(O)CSc2ccc(Cl)cc2)cc1OC` (stereo not given), the growth inhibition was 74.8% (active) in assay [1]; 20.4% in assay [2]; 73% (active) in assay [3]; 27.9% in assay [4]; 22% in assay [5]; 30.6% in assay [6].
With `Cc1nc(N(C)C)oc(=O)c1CCc1ccccc1`, the growth inhibition in assay [1] was -5.8%; in assay [2], 3.8%; in assay [3], -0.9%; in assay [4] it was 0.2%; in assay [5] it was 6.9%; in assay [6] it was 8.9%.
